Experimental data from PMC7862700, “An all-to-all approach to the identification of sequence-specific readers for epigenetic DNA modifications on cytosine”.

Target: T1, ERG (Homo sapiens, UniProt P11308 1-479)
T1 sequence: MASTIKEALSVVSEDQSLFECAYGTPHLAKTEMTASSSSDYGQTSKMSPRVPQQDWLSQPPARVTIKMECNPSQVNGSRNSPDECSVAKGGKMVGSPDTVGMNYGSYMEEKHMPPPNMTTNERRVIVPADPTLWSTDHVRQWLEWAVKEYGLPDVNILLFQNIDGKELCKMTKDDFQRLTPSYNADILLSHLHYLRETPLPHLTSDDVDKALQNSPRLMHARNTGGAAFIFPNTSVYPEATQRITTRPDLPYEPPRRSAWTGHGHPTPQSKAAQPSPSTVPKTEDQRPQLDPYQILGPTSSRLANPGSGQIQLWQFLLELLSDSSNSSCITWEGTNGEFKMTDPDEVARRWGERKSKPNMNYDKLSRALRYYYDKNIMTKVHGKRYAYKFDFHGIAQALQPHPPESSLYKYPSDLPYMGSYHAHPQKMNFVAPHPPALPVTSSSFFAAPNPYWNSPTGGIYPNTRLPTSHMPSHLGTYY
Experiment: DAPPL (digital affinity profiling via proximity ligation, sequencing); 10 mM Tris-HCl pH 7.5, 50 mM NaCl, 1 mM DTT, 4% glycerol, room temperature, 30 min; GST-TFs on glutathione beads, 16-mer random dsDNA library, 0.1% formaldehyde crosslink after washing; high values mean tight binding
Conditions: protein: recombinant; tags: N-terminal GST; dsDNA, one strand shown
Summary of the method: (§1)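 Human transcription factors were made in yeast as GST fusions, captured on glutathione beads and barcoded with DNA. With a tag-only sample included, the pool was incubated with 200 nmole of a random double-stranded 16-mer DNA library in Tris/NaCl/DTT/glycerol buffer at room temperature for 30 min, then crosslinked with 0.1% formaldehyde after washing, ligated by proximity, amplified and sequenced. For binding signal, each hexamer's read frequency for a factor is divided by its frequency for the tag-only sample.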

Sequence	binding signal
CATTCT	1.27 fold enrichment (6-mer frequency, TF over GST control)
TCGACT	1.35 fold enrichment (6-mer frequency, TF over GST control)
CTGTTT	1.4 fold enrichment (6-mer frequency, TF over GST control)
TACGCG	1.14 fold enrichment (6-mer frequency, TF over GST control)
GCTAAA	1.07 fold enrichment (6-mer frequency, TF over GST control)
AATCAA	1.21 fold enrichment (6-mer frequency, TF over GST control)
AATGCC	1.18 fold enrichment (6-mer frequency, TF over GST control)
ACACTT	1.8 fold enrichment (6-mer frequency, TF over GST control)
CCTATG	1.14 fold enrichment (6-mer frequency, TF over GST control)
AAGTAT	1.42 fold enrichment (6-mer frequency, TF over GST control)
CTCCGG	1.64 fold enrichment (6-mer frequency, TF over GST control)
TACTAC	1.24 fold enrichment (6-mer frequency, TF over GST control)
CCCTAC	1.33 fold enrichment (6-mer frequency, TF over GST control)
AATGGT	1.42 fold enrichment (6-mer frequency, TF over GST control)
ACCTTA	1.3 fold enrichment (6-mer frequency, TF over GST control)
TCCTCG	1.42 fold enrichment (6-mer frequency, TF over GST control)
TACCTC	1.19 fold enrichment (6-mer frequency, TF over GST control)
ATTTCA	1.25 fold enrichment (6-mer frequency, TF over GST control)
AATTAC	1.25 fold enrichment (6-mer frequency, TF over GST control)
CTTATT	1.53 fold enrichment (6-mer frequency, TF over GST control)

Sequence	binding signal
TATTCA	1.29 fold enrichment (6-mer frequency, TF over GST control)
TTCCTG	2.59 fold enrichment (6-mer frequency, TF over GST control)
CGCGCT	1.13 fold enrichment (6-mer frequency, TF over GST control)
TTATCT	1.15 fold enrichment (6-mer frequency, TF over GST control)
TCCATT	1.31 fold enrichment (6-mer frequency, TF over GST control)
CTGATT	1.2 fold enrichment (6-mer frequency, TF over GST control)
AACATT	1.25 fold enrichment (6-mer frequency, TF over GST control)
TTAAGC	1.15 fold enrichment (6-mer frequency, TF over GST control)
GGCTCC	1.35 fold enrichment (6-mer frequency, TF over GST control)
CTATTC	1.35 fold enrichment (6-mer frequency, TF over GST control)
ACCGAT	1.07 fold enrichment (6-mer frequency, TF over GST control)
AATAAT	1.33 fold enrichment (6-mer frequency, TF over GST control)
CGATGG	1.34 fold enrichment (6-mer frequency, TF over GST control)
TTATCC	1.43 fold enrichment (6-mer frequency, TF over GST control)
ATGCGC	1.18 fold enrichment (6-mer frequency, TF over GST control)
ATTCAC	1.27 fold enrichment (6-mer frequency, TF over GST control)
TGCGAT	1.18 fold enrichment (6-mer frequency, TF over GST control)
TACTTT	1.29 fold enrichment (6-mer frequency, TF over GST control)
ACGCTT	1.33 fold enrichment (6-mer frequency, TF over GST control)
CCCGCA	1.15 fold enrichment (6-mer frequency, TF over GST control)

Target: ELF1 (Homo sapiens, UniProt P32519 1-619)
Sequence (P32519 whole entry): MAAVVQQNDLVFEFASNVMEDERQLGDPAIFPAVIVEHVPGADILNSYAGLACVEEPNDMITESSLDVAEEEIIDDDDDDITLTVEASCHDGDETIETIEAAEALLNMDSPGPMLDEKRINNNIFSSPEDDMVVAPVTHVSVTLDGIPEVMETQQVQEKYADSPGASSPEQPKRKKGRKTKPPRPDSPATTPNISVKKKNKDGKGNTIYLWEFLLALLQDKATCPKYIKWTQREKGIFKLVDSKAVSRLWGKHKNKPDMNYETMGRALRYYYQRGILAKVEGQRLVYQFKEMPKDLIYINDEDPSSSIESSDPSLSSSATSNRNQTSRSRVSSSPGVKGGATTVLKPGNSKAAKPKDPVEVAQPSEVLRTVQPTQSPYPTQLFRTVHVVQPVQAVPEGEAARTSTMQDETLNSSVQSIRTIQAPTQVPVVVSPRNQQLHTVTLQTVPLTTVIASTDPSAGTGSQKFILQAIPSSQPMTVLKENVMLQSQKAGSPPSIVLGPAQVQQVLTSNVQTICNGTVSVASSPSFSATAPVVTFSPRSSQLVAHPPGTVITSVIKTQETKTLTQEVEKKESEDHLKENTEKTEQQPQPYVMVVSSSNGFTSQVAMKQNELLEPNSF
Experiment: as above
Conditions: protein: recombinant; tags: N-terminal GST; dsDNA, one strand shown
Summary of the method: as §1

Sequence	binding signal
CATTCT	1.4 fold enrichment (6-mer frequency, TF over GST control)
TCGACT	1.43 fold enrichment (6-mer frequency, TF over GST control)
CTGTTT	1.4 fold enrichment (6-mer frequency, TF over GST control)
TACGCG	1.12 fold enrichment (6-mer frequency, TF over GST control)
GCTAAA	1.08 fold enrichment (6-mer frequency, TF over GST control)
AATCAA	1.17 fold enrichment (6-mer frequency, TF over GST control)
AATGCC	1.13 fold enrichment (6-mer frequency, TF over GST control)
ACACTT	1.69 fold enrichment (6-mer frequency, TF over GST control)
CCTATG	1.27 fold enrichment (6-mer frequency, TF over GST control)
AAGTAT	1.36 fold enrichment (6-mer frequency, TF over GST control)
CTCCGG	1.52 fold enrichment (6-mer frequency, TF over GST control)
TACTAC	1.39 fold enrichment (6-mer frequency, TF over GST control)
CCCTAC	1.4 fold enrichment (6-mer frequency, TF over GST control)
AATGGT	1.42 fold enrichment (6-mer frequency, TF over GST control)
ACCTTA	1.2 fold enrichment (6-mer frequency, TF over GST control)
TCCTCG	1.47 fold enrichment (6-mer frequency, TF over GST control)
TACCTC	1.25 fold enrichment (6-mer frequency, TF over GST control)
ATTTCA	1.21 fold enrichment (6-mer frequency, TF over GST control)
AATTAC	1.26 fold enrichment (6-mer frequency, TF over GST control)
CTTATT	1.5 fold enrichment (6-mer frequency, TF over GST control)

Sequence	binding signal
TATTCA	1.38 fold enrichment (6-mer frequency, TF over GST control)
TTCCTG	2.22 fold enrichment (6-mer frequency, TF over GST control)
CGCGCT	1.18 fold enrichment (6-mer frequency, TF over GST control)
TTATCT	1.31 fold enrichment (6-mer frequency, TF over GST control)
TCCATT	1.26 fold enrichment (6-mer frequency, TF over GST control)
CTGATT	1.22 fold enrichment (6-mer frequency, TF over GST control)
AACATT	1.29 fold enrichment (6-mer frequency, TF over GST control)
TTAAGC	1.18 fold enrichment (6-mer frequency, TF over GST control)
GGCTCC	1.3 fold enrichment (6-mer frequency, TF over GST control)
CTATTC	1.42 fold enrichment (6-mer frequency, TF over GST control)
ACCGAT	1.17 fold enrichment (6-mer frequency, TF over GST control)
AATAAT	1.28 fold enrichment (6-mer frequency, TF over GST control)
CGATGG	1.32 fold enrichment (6-mer frequency, TF over GST control)
TTATCC	1.31 fold enrichment (6-mer frequency, TF over GST control)
ATGCGC	1.1 fold enrichment (6-mer frequency, TF over GST control)
ATTCAC	1.34 fold enrichment (6-mer frequency, TF over GST control)
TGCGAT	1.16 fold enrichment (6-mer frequency, TF over GST control)
TACTTT	1.34 fold enrichment (6-mer frequency, TF over GST control)
ACGCTT	1.37 fold enrichment (6-mer frequency, TF over GST control)
CCCGCA	1.29 fold enrichment (6-mer frequency, TF over GST control)

Target: T2, EHF (Homo sapiens, UniProt Q9NZC4 1-300)
T2 sequence: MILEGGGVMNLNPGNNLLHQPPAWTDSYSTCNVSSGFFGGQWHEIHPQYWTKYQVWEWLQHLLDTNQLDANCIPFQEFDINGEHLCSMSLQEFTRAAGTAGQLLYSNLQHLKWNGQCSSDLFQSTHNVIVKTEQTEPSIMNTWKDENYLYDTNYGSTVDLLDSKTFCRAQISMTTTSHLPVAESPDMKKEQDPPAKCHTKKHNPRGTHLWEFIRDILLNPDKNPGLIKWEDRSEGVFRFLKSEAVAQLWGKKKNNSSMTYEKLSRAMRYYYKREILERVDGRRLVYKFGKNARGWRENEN
Experiment: as above
Conditions: protein: recombinant; tags: N-terminal GST; dsDNA, one strand shown
Summary of the method: as §1

Sequence	binding signal
CATTCT	1.35 fold enrichment (6-mer frequency, TF over GST control)
TCGACT	1.39 fold enrichment (6-mer frequency, TF over GST control)
CTGTTT	1.34 fold enrichment (6-mer frequency, TF over GST control)
TACGCG	1.06 fold enrichment (6-mer frequency, TF over GST control)
GCTAAA	1.06 fold enrichment (6-mer frequency, TF over GST control)
AATCAA	1.12 fold enrichment (6-mer frequency, TF over GST control)
AATGCC	1.18 fold enrichment (6-mer frequency, TF over GST control)
ACACTT	1.66 fold enrichment (6-mer frequency, TF over GST control)
CCTATG	1.14 fold enrichment (6-mer frequency, TF over GST control)
AAGTAT	1.43 fold enrichment (6-mer frequency, TF over GST control)
CTCCGG	1.58 fold enrichment (6-mer frequency, TF over GST control)
TACTAC	1.36 fold enrichment (6-mer frequency, TF over GST control)
CCCTAC	1.33 fold enrichment (6-mer frequency, TF over GST control)
AATGGT	1.4 fold enrichment (6-mer frequency, TF over GST control)
ACCTTA	1.24 fold enrichment (6-mer frequency, TF over GST control)
TCCTCG	1.56 fold enrichment (6-mer frequency, TF over GST control)
TACCTC	1.2 fold enrichment (6-mer frequency, TF over GST control)
ATTTCA	1.24 fold enrichment (6-mer frequency, TF over GST control)
AATTAC	1.33 fold enrichment (6-mer frequency, TF over GST control)
CTTATT	1.48 fold enrichment (6-mer frequency, TF over GST control)

Sequence	binding signal
TATTCA	1.32 fold enrichment (6-mer frequency, TF over GST control)
TTCCTG	2.23 fold enrichment (6-mer frequency, TF over GST control)
CGCGCT	1.17 fold enrichment (6-mer frequency, TF over GST control)
TTATCT	1.3 fold enrichment (6-mer frequency, TF over GST control)
TCCATT	1.27 fold enrichment (6-mer frequency, TF over GST control)
CTGATT	1.22 fold enrichment (6-mer frequency, TF over GST control)
AACATT	1.33 fold enrichment (6-mer frequency, TF over GST control)
TTAAGC	1.13 fold enrichment (6-mer frequency, TF over GST control)
GGCTCC	1.31 fold enrichment (6-mer frequency, TF over GST control)
CTATTC	1.42 fold enrichment (6-mer frequency, TF over GST control)
ACCGAT	1.16 fold enrichment (6-mer frequency, TF over GST control)
AATAAT	1.36 fold enrichment (6-mer frequency, TF over GST control)
CGATGG	1.24 fold enrichment (6-mer frequency, TF over GST control)
TTATCC	1.52 fold enrichment (6-mer frequency, TF over GST control)
ATGCGC	1.17 fold enrichment (6-mer frequency, TF over GST control)
ATTCAC	1.2 fold enrichment (6-mer frequency, TF over GST control)
TGCGAT	1.19 fold enrichment (6-mer frequency, TF over GST control)
TACTTT	1.39 fold enrichment (6-mer frequency, TF over GST control)
ACGCTT	1.35 fold enrichment (6-mer frequency, TF over GST control)
CCCGCA	1.29 fold enrichment (6-mer frequency, TF over GST control)
